Data from PubChem BioAssay AID720697 (Broad Institute, 2013).
Measured potencies and affinities stand elsewhere. Records with an inconclusive call do not appear. Active and inactive are the calls of the source.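 How the source made its calls: active means signal loss with fitted half-maximal concentration at or below twice the top valid tested dose in every test run; inconclusive means runs disagree, flat 30 to 70% signal loss, or poor fit; inactive means all runs flat, opposite direction, or potency beyond limit.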

assay: general mammalian cell viability loss – inhibitor set, cherry-pick, set 2, cytotoxicity control for miR-122 modulator project, dose response (AID 720697); conditions: HEK293T viability, CellTiter-Glo luminescence, 48 h; series mostly up to 26 µM; activity change, negative = cytotoxicity: at the top concentration;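 further: 0% = median of neutral control wells and -100% = MG132 positive control wells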

SMILES	activity change, negative = cytotoxicity
CNC(=O)C[C@H]1CC[C@@H]2[C@H](COc3ccc(NC(=O)NC(C)C)cc3C(=O)N2C)O1	99.1% [at 23.5 µM] (inactive)
C[C@@H]1CN([C@@H](C)CO)S(=O)(=O)c2ccc(C3=CCCC3)cc2O[C@@H]1CN(C)C(=O)c1ccc(F)cc1	90.9% (inactive)
CCNC(=O)C[C@H]1CC[C@H]2[C@@H](COc3ccc(NC(=O)c4ccccc4)cc3C(=O)N2C)O1	118% (inactive)
CO[C@@H]1CN(C)C(=O)c2ccc(NS(C)(=O)=O)cc2OC[C@H](C)N(C(=O)CN(C)C)C[C@@H]1C	-24.6% (inactive)
CN1C(=O)c2cc(NC(=O)Cc3ccccc3)ccc2OC[C@@H]2O[C@@H](CC(=O)NCc3ccc(Cl)cc3)CC[C@H]21	24.9% (inactive)
CC(=O)Nc1ccc2c(c1)C(=O)N(C)[C@H]1CC[C@@H](CC(=O)NCc3ccc4c(c3)OCO4)O[C@@H]1CO2	125% [at 23.5 µM] (inactive)
C/C=C/c1ccc([C@@H]2[C@@H](CO)N(C(=O)Cc3cccnc3)[C@H]2CNC(C)=O)cc1	128% (inactive)
CN1C(=O)c2cc(NS(=O)(=O)c3cccc(F)c3)ccc2OC[C@@H]2O[C@@H](CC(=O)O)CC[C@@H]21	136% [at 23.5 µM] (inactive)
CCCC(NS(=O)(=O)c1ccc(Br)cc1)C(=O)O (centres undefined)	96.3% (inactive)
COc1ccc(S(=O)(=O)Nc2ccc3c(c2)CC(=O)N([C@@H](C)CO)C[C@@H](C)[C@H](CN(C)Cc2ccc(C(F)(F)F)cc2)O3)cc1	-44.1% (inactive)
COC(=O)C[C@H]1CC[C@H]2[C@@H](COc3ccc(NC(=O)Nc4c(C)noc4C)cc3C(=O)N2C)O1	110% (inactive)
C/C=C/c1ccc([C@H]2[C@H](CO)N[C@@H]2CN(CC)C(=O)c2cccnc2)cc1	72.5% (inactive)
CCCNC(=O)N1[C@@H]2CN(C(=O)c3ccccc3)c3ccccc3[C@@H]2[C@@H]1CO	89.2% (inactive)
CC(C)C#Cc1ccc2c(c1)O[C@H](CN(C)C(=O)c1ccncc1)[C@H](C)CN([C@H](C)CO)S2(=O)=O	10.8% (inactive)
CCCNC(=O)N1[C@H](CO)[C@H](c2ccc(-c3ccccc3)cc2)[C@@H]1CNC(C)=O	26.7% (inactive)
CCC(=O)N1[C@H](CN(CC)C(=O)c2ccccc2)[C@@H](c2ccccc2)[C@@H]1CO	55.3% (inactive)
CN1C(=O)c2cc(NC(=O)c3cccc(F)c3)ccc2OC[C@H]2O[C@H](CC(=O)N3CCc4ccccc4C3)CC[C@@H]21	7.53% [at 23.5 µM] (inactive)
CCNC(=O)C[C@H]1CC[C@H]2[C@@H](COc3ccc(NS(C)(=O)=O)cc3C(=O)N2C)O1	92.5% (inactive)
CN1C(=O)c2cc(NC(=O)Cc3ccccc3)ccc2OC[C@H]2O[C@H](CC(=O)O)CC[C@H]21	90.5% (inactive)
CC(=O)N(C)C[C@@H]1[C@@H](c2ccc(-c3cccc(C#N)c3)cc2)[C@H](CO)N1C(C)=O	-15.5% (inactive)

SMILES	activity change, negative = cytotoxicity
CCCNC(=O)C[C@@H]1CC[C@@H]2[C@H](COc3ccc(NC(=O)c4cc(F)cc(F)c4)cc3C(=O)N2C)O1	61.1% (inactive)
COc1ccccc1NC(=O)N1CCCCN2[C@H](CO)[C@H](c3ccc(C#CC4CCCC4)cc3)[C@H]2C1	91.3% (inactive)
CN1C(=O)c2cc(NC(=O)Cc3ccccc3)ccc2OC[C@H]2O[C@@H](CC(=O)NCc3ccc(Cl)cc3)CC[C@@H]21	135% (inactive)
c1ccc(-c2nnc3n2CCCC3)cc1	47.8% (inactive)
CNC(=O)c1nc(C)n(-c2cc(Cl)cc(Cl)c2)n1	4.99% [at 6 µM] (inactive)
Cc1cc(C(=O)Nc2ccc3c(c2)C(=O)N(C)[C@@H]2CC[C@@H](CC(=O)N[C@H](C)c4ccccc4)O[C@H]2CO3)no1	37.4% (inactive)
Cc1ccc(-c2cnc3c(c2)C(=O)N([C@H](C)CO)C[C@@H](C)[C@H](CN(C)CC2CCCCC2)O3)cc1	80.6% (inactive)
CCC(=O)N1[C@H](CN(C(C)C)S(C)(=O)=O)[C@@H](c2ccccc2)[C@@H]1CO	165% [at 23.5 µM] (inactive)
CCN(CC)CCNc1nc(-c2ccccc2)nnc1C(F)(F)F	76.1% (inactive)
CCCNC(=O)N1C[C@@H]2[C@H](c3ccccc31)[C@@H](CO)N2Cc1cc(F)ccc1F	30.6% [at 23.5 µM] (inactive)
CCNC(=O)C[C@@H]1CC[C@@H]2[C@@H](COc3ccc(NC(=O)c4ccccc4)cc3C(=O)N2C)O1	80.6% [at 23.5 µM] (inactive)
CC(=O)N1[C@H](CN(C(=O)c2ccc(F)cc2)C(C)C)[C@@H](c2ccccc2)[C@@H]1CO	113% (inactive)
CCCC(=O)Nc1ccc2c(c1)C(=O)N(C)[C@H]1CC[C@H](CC(=O)NCCN3CCCCC3)O[C@@H]1CO2	27.1% (inactive)
CN1C(=O)c2cc(NC(=O)Nc3ccccc3F)ccc2OC[C@@H]2O[C@H](CC(=O)O)CC[C@@H]21	20.6% [at 23.5 µM] (inactive)
C/C=C/c1ccc2c(c1)O[C@H](CN(C)C(=O)NCCC)[C@H](C)CN([C@@H](C)CO)S2(=O)=O	152% (inactive)
CCCNC(=O)Nc1ccc2c(c1)OC[C@H](C)N(CCC)C[C@H](C)[C@H](OC)CN(C)C2=O	31.9% (inactive)
C/C=C/c1ccc([C@H]2[C@H](CO)N[C@H]2CN(C)S(=O)(=O)c2ccccc2)cc1	161% (inactive)
C/C=C/c1ccc([C@@H]2[C@H](CO)N(Cc3ccccn3)[C@H]2CNC(=O)CC)cc1	82.8% (inactive)
COCCN(C[C@@H]1[C@@H](c2ccccc2)[C@H](CO)N1C(=O)C1CCC1)C(C)=O	170% (inactive)
